From PubChem BioAssay (EPA / NIEHS)
The source made the active and inactive calls. The calls were made as follows: active = hit-call score of the fitted dose curve at least 0.9, where 1 is the maximum; inactive = score below 0.9.

How the values were obtained:
[1] = read-out: Vascular endothelial growth factor receptor 2 (Homo sapiens) (UniProt P35968); experiment: BSK_4H_VEGFRII: BioMAP Diversity Plus: 4H Assay for Vascular endothelial growth factor receptor 2 (VEGFR2) Biomarker Activity (AID 2283031); conditions: primary human endothelial cells (HUVEC); actives raise or lower the signal
Outline: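 HUVEC (human primary), 4H system; 24 h post-dose; VEGFRII by ELISA; bidirectional curve fit vs DMSO baseline; gain or loss of signal scored.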

[2] = read-out: Human Leukocyte Antigen - DR isotype (HLADR), HLA-DRA (gene 3122); experiment: BSK_BE3C_HLADR: BioMAP Diversity Plus: BE3C Assay for Human Leukocyte Antigen - DR isotype (HLADR) Biomarker Activity (AID 2283032); conditions: primary human bronchial epithelial cells; actives raise or lower the signal
Outline: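 Cell-surface HLA-DR ELISA readout at 24 h after dosing in the BE3C primary human lung bronchial epithelial system; gain or loss of signal against DMSO, with parallel sulforhodamine B staining of total protein for overt cytotoxicity.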

[3] = read-out: Vascular cell adhesion molecule 1 (VCAM1), VCAM1 (gene 7412); experiment: BSK_4H_VCAM1: BioMAP Diversity Plus: 4H Assay for Vascular cell adhesion molecule 1 (VCAM1) Biomarker Activity (AID 2283033); conditions: primary human endothelial cells (HUVEC); actives raise or lower the signal
Outline: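 VCAM-1 ELISA read 24 h after chemical dosing of HUVEC in the BioMAP 4H system, with gain or loss of signal fitted relative to DMSO. Parallel SRB staining (560 nm) checked overt cytotoxicity.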

[4] = read-out: Interferon-gamma inducible Protein 10 (IP10), CXCL10 (gene 3627); experiment: BSK_BE3C_IP10: BioMAP Diversity Plus: BE3C Assay for Interferon-gamma inducible Protein 10 (IP10) Biomarker Activity (AID 2283034); conditions: primary human bronchial epithelial cells; actives raise or lower the signal
Outline: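 IP-10 quantified by ELISA in human primary bronchial epithelial cell cultures at 24 hours post-dosing. Gain or loss of signal fitted relative to DMSO; parallel SRB staining assessed overt cytotoxicity.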

[5] = read-out: Transforming growth factor beta 1 (TGFb1), TGFB1 (gene 7040); experiment: BSK_BE3C_TGFb1: BioMAP Diversity Plus: BE3C Assay for Transforming growth factor beta 1 (TGFb1) Biomarker Activity (AID 2283036); conditions: primary human bronchial epithelial cells; actives raise or lower the signal
Outline: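 ELISA readout of TGF-b1 from human lung bronchial epithelial primary cells, taken 24 h post-treatment. Gain or loss of signal fitted relative to DMSO baseline, with parallel SRB staining for overt cytotoxicity.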

[6] = read-out: Urokinase-type plasminogen activator receptor (uPAR), PLAUR (gene 5329); experiment: BSK_BE3C_uPAR: BioMAP Diversity Plus: BE3C Assay for Urokinase-type plasminogen activator receptor (uPAR) Biomarker Activity (AID 2283039); conditions: primary human bronchial epithelial cells; actives raise or lower the signal
Outline: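 uPAR levels were measured by ELISA after 24 h compound treatment of primary human bronchial epithelial cells, fitted in both directions relative to DMSO. Parallel SRB staining served as the cytotoxicity read-out.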

[7] = read-out: Interleukin-6 (IL6), IL6 (gene 3569); experiment: BSK_CASM3C_IL6: BioMAP Diversity Plus: CASM3C Assay for Interleukin-6 (IL6) Biomarker Activity for (AID 2283040); conditions: primary human coronary artery smooth muscle cells; actives raise or lower the signal
[8] = read-out: urokinase plasminogen activator (uPA), PLAU (gene 5328); experiment: BSK_BE3C_uPA: BioMAP Diversity Plus: BE3C Assay for urokinase plasminogen activator (uPA) Biomarker Activity (AID 2283038); conditions: primary human bronchial epithelial cells; actives raise or lower the signal
Outline: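 ELISA read-out of uPA in human lung primary bronchial epithelial cultures, 24 h post-dosing. Gain or loss of signal fitted bidirectionally relative to DMSO baseline; cytotoxicity checked in parallel cultures via SRB total protein stain.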

[9] = read-out: Plasminogen activator inhibitor-1 (PAI1), SERPINE1 (gene 5054); experiment: BSK_BE3C_PAI1: BioMAP Diversity Plus: BE3C Assay for Plasminogen activator inhibitor-1 (PAI1) Biomarker Activity (AID 2283037); conditions: primary human bronchial epithelial cells; actives raise or lower the signal
Outline: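 PAI-1 was measured by ELISA in human primary bronchial epithelial cultures 24 h after chemical dosing, with cytotoxicity checked by SRB total-protein staining in parallel cultures. Activity was fitted in both directions relative to DMSO.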

[10] = read-out: Monokine induced gamma interferon (MIG), CXCL9 (gene 4283); experiment: BSK_BE3C_MIG: BioMAP Diversity Plus: BE3C Assay for Monokine induced gamma interferon (MIG) Biomarker Activity (AID 2283035); conditions: primary human bronchial epithelial cells; actives raise or lower the signal
Outline: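 Dose cells (human primary bronchial epithelial), incubate 24 h, quantify MIG by ELISA, then fit concentration–response in both directions relative to DMSO control.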

Measured: AC50

OCCNCCO
not listed: [8] | [9] | [10]
inactive: all other assays above

FC(F)=C(F)C(F)(F)C(F)(F)C(F)(F)C(F)(F)C(F)(F)C(F)(F)F
not listed: [5] | [9] | [10]
inactive: all other assays above

NC(N)=O
not listed: [10]
inactive: all other assays above

c1ccc2c(c1)-c1cccc3c1c-2cc1ccccc13
not listed: [1]
inactive: all other assays above

C=CCc1cc(S(=O)(=O)c2ccc(O)c(CC=C)c2)ccc1O
inactive: [7]
active: [2] 8.38 µM | [3] 32.3 µM | [4] 13.4 µM | [10] 29.8 µM | [5] 10.5 µM | [8] 23.5 µM | [6] 15.4 µM

CCc1ccc(O)c(C(C)(C)C)c1
active: [3] 31.1 µM
not listed: [9] | [10]
inactive: all other assays above

CC[C@H](C)C(=O)O[C@H]1C[C@H](O)C=C2C=C[C@H](C)[C@H](CC[C@@H](O)C[C@@H](O)CC(=O)O)[C@H]21
not listed: [8] | [9] | [10]
inactive: all other assays above

OC(Cn1cncn1)(Cn1cncn1)c1ccc(F)cc1F
not listed: [1]
inactive: all other assays above

Cn1c(=O)c2[nH]cnc2n(C)c1=O
not listed: [1]
inactive: all other assays above

O=S1(=O)CCCO1
not listed: [1] | [9]
inactive: all other assays above

O=C(O)[C@H](O)[C@@H](O)C(=O)O
not listed: [8] | [9] | [10]
inactive: all other assays above

O=C(Cl)C(F)(F)C(F)(F)C(F)(F)C(=O)Cl
not listed: [5] | [9] | [10]
inactive: all other assays above

S=P(N1CC1)(N1CC1)N1CC1
not listed: [9] | [10]
inactive: all other assays above

Cc1nccn1-c1ccc(Sc2cccc(C3(C(N)=O)CCOCC3)c2)cc1
active: [2] 12.8 µM | [3] 6.37 µM | [4] 20 µM | [8] 14.3 µM | [6] 10.3 µM | [7] 5.2 µM
inactive: [10] | [5]

O=C(NO)C1(NS(=O)(=O)c2ccc(Oc3ccc(F)cc3)cc2)CCOCC1
not listed: [9] | [10]
inactive: all other assays above

CC(C)CCCCCCOC(=O)C1CCCCC1C(=O)OCCCCCCC(C)C (configuration not stated)
not listed: [8] | [10]
inactive: all other assays above

COS(C)(=O)=O
not listed: [1] | [8] | [10]
inactive: all other assays above

CCCc1ccccc1
not listed: [1] | [8] | [9]
inactive: all other assays above

NC(=O)NN=Cc1ccc([N+](=O)[O-])o1
not listed: [1] | [8] | [9]
inactive: all other assays above

Nc1ccn([C@@H]2O[C@H](CO)[C@@H](O)[C@@H]2O)c(=O)n1
not listed: [1] | [8] | [9]
inactive: all other assays above

OCc1ccccc1
not listed: [1] | [8] | [10]
inactive: all other assays above
